# Compound activity deposited in PubChem BioAssay by National Center for Advancing Translational Sciences (NCATS).
# Sampled rows, rich in hits. Any-hit rate of the full collection: about 11%.
# NIH3T3 tox – Cytotoxic Profiling in NIH 3T3 Cell Line of Diverse Libraries Using Quantitative High-Throughput Screening; Potency, µM (doses to about 96.7 µM), actives largely listed as inhibitors; NIH 3T3 viability, CellTiter-Glo ATP luminescence, 48-72 h; actives 4.3% (n = 94,000); AID 1345082, 2018; note: nearly all actives have a fitted effect of over 55% in size
#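 Cytotoxicity is measured as loss of cellular ATP: NIH 3T3 cells (400/well) are exposed to compound for 48 or 72 hr at 37 °C, then CellTiter-Glo luminescence is imaged after 10 min at room temperature.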
# hNpr1 antagonist – Natriuretic polypeptide receptor (hNpr1) antagonism - Primary qHTS | Atrial natriuretic peptide receptor 1 (Homo sapiens), P16066 | HEK293 hNpr1 GloSensor cGMP, ANP-stimulated luminescence | Potency, µM (highest dose often 46.3 µM), actives largely listed as inhibitors | actives 1.6% (n = 76,000) | AID 1347048, 2019; calls by dose curve; note: nearly all actives have a fitted effect of over 60% in size
# Target sequence (P16066 whole entry, looked up): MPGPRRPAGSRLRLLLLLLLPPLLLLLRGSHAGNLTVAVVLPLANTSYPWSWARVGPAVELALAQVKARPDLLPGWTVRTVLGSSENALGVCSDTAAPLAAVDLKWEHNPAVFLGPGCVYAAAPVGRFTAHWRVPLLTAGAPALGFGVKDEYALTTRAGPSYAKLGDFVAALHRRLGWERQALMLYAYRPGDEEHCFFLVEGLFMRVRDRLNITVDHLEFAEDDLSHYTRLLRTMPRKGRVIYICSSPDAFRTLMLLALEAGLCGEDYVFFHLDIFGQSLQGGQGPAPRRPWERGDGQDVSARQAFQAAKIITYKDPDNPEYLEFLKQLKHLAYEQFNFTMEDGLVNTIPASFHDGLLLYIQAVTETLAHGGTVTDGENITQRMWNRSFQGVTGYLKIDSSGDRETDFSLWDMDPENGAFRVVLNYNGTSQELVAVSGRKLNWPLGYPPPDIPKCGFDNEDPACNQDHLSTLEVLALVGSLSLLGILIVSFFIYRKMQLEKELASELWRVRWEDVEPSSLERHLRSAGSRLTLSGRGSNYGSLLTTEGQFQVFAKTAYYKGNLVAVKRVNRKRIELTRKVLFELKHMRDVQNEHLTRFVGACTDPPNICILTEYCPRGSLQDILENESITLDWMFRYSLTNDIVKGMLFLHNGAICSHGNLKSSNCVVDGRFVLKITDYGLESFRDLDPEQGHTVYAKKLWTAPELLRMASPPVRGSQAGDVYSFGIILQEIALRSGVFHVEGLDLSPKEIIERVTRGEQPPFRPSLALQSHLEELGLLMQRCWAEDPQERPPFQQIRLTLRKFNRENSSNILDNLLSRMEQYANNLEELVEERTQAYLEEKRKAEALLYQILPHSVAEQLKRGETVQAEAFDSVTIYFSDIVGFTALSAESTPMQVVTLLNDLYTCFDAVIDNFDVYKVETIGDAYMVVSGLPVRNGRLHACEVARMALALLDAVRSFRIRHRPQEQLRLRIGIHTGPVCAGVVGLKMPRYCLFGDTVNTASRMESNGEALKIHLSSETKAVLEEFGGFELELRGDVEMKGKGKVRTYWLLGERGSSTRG
#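 Compound pre-incubated 30 min at room temperature on GloSensor-loaded HEK293 cells stably carrying hNpr1 and the pGS-40F cGMP biosensor. Stimulation uses hNppA at 0.1 nM final; luminescence is taken at baseline and 20 min post-agonist.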
# FLuc inh – Firefly luciferase inhibition profiling of diverse chemical library using quantitative high-throughput screening; Luciferin 4-monooxygenase (Photinus pyralis), P08659; purified P. pyralis luciferase, luminescence, biochemical; Potency, µM (top dose mostly 115 µM), hits mostly inhibitors; actives 2.5% (n = 76,000); note: nearly all actives have a fitted effect of over 65% in size
#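 Luminescence read by CCD imaging after purified firefly luciferase (10nM final) was added to substrate buffer holding 10uM D-luciferin and 10uM ATP, pH 7.5, pre-dosed with compound.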
# HEK293 tox – Cytotoxic Profiling in HEK 293 Cell Line of Diverse Libraries Using Quantitative High-Throughput Screening. HEK 293 viability, ATP luminescence (CellTiter-Glo), 48-72 h. Potency, µM (highest dose often 115 µM), hits mostly inhibitors. actives 6.6% (n = 94,000). AID 1345083, 2018; note: nearly all actives have a fitted effect of over 60% in size
#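 Cells seeded first (HEK 293, 250 cells/well), then compound added by pintool. Incubation ran 48 or 72 hr at 37 degree Celsius. CellTiter-Glo was added and luminescence imaged after 10 min at room temperature.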
# Hits are given with their value; 0 = inactive; ? = inconclusive; - = no result given. Unless noted, calls come from the whole dose curve; as a rule, active = well fitted curve in the direction sought with a large enough effect; inconclusive = small, poorly fitted or top-dose-only effect, or another doubt; inactive = no such curve, though single readings can be large; an effect the other way counts as inactive or inconclusive.
SMILES,NIH3T3 tox,hNpr1 antagonist,FLuc inh,HEK293 tox
C=CCNC(=O)[C@@H]1Cc2cn(Cc3nccn3C)c3cccc(c23)[C@H](CC(C)C)N1,79µM,0,0,?
Cc1cc(C(F)(F)F)nn1CC(=O)N1CCC(c2noc(-c3ccccn3)n2)C1 (stereo not drawn),0,0,0,0
CC(Nc1ccc(-c2nc(CCCc3ccccc3)no2)cn1)c1cnn(C)c1 (stereo not drawn),?,0,15.8µM,?
COc1cccc(CNC(=O)c2c[nH]c3ncccc23)c1,?,0,40µM,0
Cc1cc(-c2cc3c(nc2-c2ccccc2)nc(C(=O)NC2CCN(C)CC2)n3C)ccn1,25µM,0,0,?
CNC(=O)C1CCCN1c1nccc(Nc2ccccc2F)n1 (stereo not drawn),0,-,-,0
O=C(NCC1CC1)c1cc2n(n1)CC(c1ccc(Cl)cc1)OC2 (stereo not drawn),40µM,0,0,?
CC1(C)[C@H](Cc2cc(CCO)on2)C[C@@H]1NC1CCOCC1,0,0,0,0
COc1cc(F)ccc1-c1cc2c(nc1-c1ccccc1)nc(C(=O)NCCN(C)C)n2C,20µM,0,0,32µM
COc1cccc(CN2Cc3nc(-c4cc(Cl)ccc4OC)ccc3OCC2=O)c1,?,0,0,100µM
CC(C)CN1C(=O)C(C)(C)[S+](=O)([O-])[C@@H]2CN(c3ccc(OC(F)(F)F)cc3)C[C@@H]21,?,0,0,?
Cc1cc(C(=O)NCC2CCCCC(=O)N2)n(C)n1 (stereo not drawn),0,0,0,0
O=C(Nc1ccc2c(N3CCOCC3)ncnc2c1)c1cccc(Cl)c1,7.1µM,0,0,?
Cc1cnc(C(=O)N2CC(Oc3ccccc3-c3nc(C4CC4)no3)C2)cn1,0,0,0,?
CCCn1cc2c3c(cccc31)CN(C(=O)c1cccc(C#N)c1)CC2,?,0,0,?
O=C(CN1C(=O)C(c2ccccc2)=NC12CCCC2)N1CCc2ccccc21,?,0,0,?
Cc1noc2c(Nc3ccc(C(N)=O)cc3)cc(-c3cccnc3)nc12,20µM,0,0,0
O=C(CCc1ccccc1)Nc1cnc(-c2cccnc2)nc1,0,0,0,?
Cc1ccc(OCCC2CCN(C(=O)c3ccoc3)C2)cc1 (stereo not drawn),?,0,0,?
Cc1ccc(-c2nc(C(=O)N3CCN(c4cccc(C)c4)CC3)no2)cc1,?,0,18µM,?
O=C1CCCCC(Cc2cccnc2)(C(=O)NCc2ccc3c(c2)OCO3)N1 (stereo not drawn),0,0,0,0
COc1cccc(-c2nc3cnccn3c2NCCC(=O)N2CCc3ccccc32)c1,0,0,0,?
COC(=O)N1CCC2(CC1)C(=O)NN=C2c1ccccn1,0,0,0,0
CC(C)(O)CCc1cccc(C(=O)NCc2ccccc2Cn2cccn2)c1,22µM,0,0,0
O=C1N(Cc2ccccc2)c2ccccc2C12CCN(Cc1cncs1)C2 (stereo not drawn),?,0,0,?
SMILES,NIH3T3 tox,hNpr1 antagonist,FLuc inh,HEK293 tox
CC1=C[C@@H](CN2CCC(C(N)=O)CC2)[C@H](C(C)C)C[C@H]1Cc1nnc(-c2ccc(N(C)C)cc2)o1,35µM,0,0,40µM
OC[C@@H]1CN(CCCc2ccccc2)C[C@H]1c1nc(C2CC2)no1,0,0,0,?
O=c1n(-c2ccc(Cl)cc2)nc2n1CCN(Cc1cccc3ccccc13)C2,0,-,-,0
CN(C)Cc1cccc(-c2cc3c(ccn3Cc3ccncc3)c(N3CCOCC3)n2)c1,40µM,0,0,89µM
O=C1CC2(CCN(C(=O)C3CCN(C(=O)c4ccc(F)cc4)CC3)CC2)Oc2ccccc2N1,0,-,-,?
CC1(COCC2CC2)COc2ccc(C(=O)Nc3cccc([S+](C)(=O)[O-])c3)cc2N1 (stereo not drawn),?,0,0,100µM
COc1ncc(-c2nccc3c(=O)cc(N(C)c4ccccc4)oc23)cn1,32µM,0,0,0
O=C(c1ccc(Cl)cc1)N1CC2(CCCN2C2COC2)Cc2ccccc21 (stereo not drawn),0,-,-,?
Cc1cccc(-c2cccc(CN3CCC(NC(=O)Cc4cccc(Cl)c4)CC3)c2)c1,14.1µM,-,-,20µM
